Assay [1] addresses Retinoic acid receptor RXR-alpha (Homo sapiens) (UniProt P19793). Kind of assay: ATG_RXRa_TRANS: Attagene TRANS-FACTORIAL HepG2 Assay for human Retinoid X Receptor alpha (RXRa) (AID 2283012; active = hit-call score of the fitted dose curve at least 0.9, where 1 is the maximum). The gist of the method: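 HepG2 cells transiently transfected with GAL4-UAS reporter units and chimeric RXRa-Gal4 protein, treated 24 h. Reporter mRNA measured by RT-PCR, fluorescent labelling, HpaI digestion and capillary electrophoresis. Induction fitted against DMSO.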

Read-out in assay [2]: E-selectin (Homo sapiens) (UniProt P16581)
Kind of assay: BSK_3C_Eselectin: BioMAP Diversity Plus: 3C Assay for Eselectin Biomarker Activity (AID 2283015). As to conditions: primary human endothelial cells (HUVEC); actives raise or lower the signal. The gist of the method: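 Endpoint derived by bidirectional fitting against DMSO vehicle; signal is ELISA-detected E-selectin from primary HUVEC at 24 h post-dosing, with parallel SRB staining (0.1% SRB, 560 nm) flagging cytotoxicity.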

Read-out in assay [3]: Interleukin-1 alpha (IL1a), IL1A (gene 3552)
The assay can be described thus: BSK_BE3C_IL1a: BioMAP Diversity Plus: BE3C Assay for Interleukin-1 alpha (IL1a) Biomarker Activity (AID 2283016). As to conditions: primary human bronchial epithelial cells; actives raise or lower the signal. In short, it runs like this:
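Human primary bronchial epithelial cells, 24 h chemical exposure; IL-1a quantified by ELISA, fitted bidirectionally against DMSO. Cytotoxicity assessed in parallel by SRB total-protein staining at the time of measurement.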

Read-out in assay [4]: Monocyte Chemoattractant Protein-1 (MCP1), CCL2 (gene 6347)
Kind of assay: BSK_3C_MCP1: BioMAP Diversity Plus: 3C Assay for Monocyte Chemoattractant Protein-1 (MCP1) Biomarker Activity (AID 2283017). As to conditions: primary human endothelial cells (HUVEC); actives raise or lower the signal. In short, it runs like this:
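Using human vascular primary endothelium, researchers measured MCP-1 by ELISA 24 h after treatment, with DMSO serving as negative control for bidirectional fitting.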

Read-out in assay [5]: Monocyte Chemoattractant Protein-1 (MCP1), CCL2 (gene 6347)
The assay can be described thus: BSK_4H_MCP1: BioMAP Diversity Plus: 4H Assay for Monocyte Chemoattractant Protein-1 (MCP1) Biomarker Activity (AID 2283018). As to conditions: primary human endothelial cells (HUVEC); actives raise or lower the signal. In short, it runs like this:
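Human umbilical vein endothelial cells (4H system) exposed to chemicals for 24 h in 96-well format. MCP-1 measured by ELISA; bidirectional fitting against DMSO, with SRB total-protein staining in parallel cultures for cytotoxicity.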

Read-out in assay [6]: Human Leukocyte Antigen - DR isotype (HLADR), HLA-DRA (gene 3122)
The assay can be described thus: BSK_3C_HLADR: BioMAP Diversity Plus: 3C Assay for Human Leukocyte Antigen - DR isotype (HLADR) Biomarker Activity (AID 2283019).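 As to outcome: ELISA of cell-surface HLA-DR on HUVEC 24 h after dosing.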 As to conditions: primary human endothelial cells (HUVEC); actives raise or lower the signal. The gist of the method: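 Compound added to primary HUVEC cultures, 24 h incubation, then HLA-DR determined by ELISA; endpoint derived by bidirectional fitting relative to DMSO negative control.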

Read-out in assay [7]: Interleukin-8 (IL8), CXCL8 (gene 3576)
Kind of assay: BSK_3C_IL8: BioMAP Diversity Plus: 3C Assay for Interleukin-8 (IL8) Biomarker Activity (AID 2283020). As to conditions: primary human endothelial cells (HUVEC); actives raise or lower the signal. In short, it runs like this: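 Primary human umbilical vein endothelial cells were dosed for 24 h. IL-8 was quantified by ELISA and fitted bidirectionally against DMSO. Cytotoxicity was assessed in parallel cultures by SRB staining at 560 nm.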

Read-out in assay [8]: Monokine induced gamma interferon (MIG), CXCL9 (gene 4283)
Kind of assay: BSK_3C_MIG: BioMAP Diversity Plus: 3C Assay for Monokine induced gamma interferon (MIG) Biomarker Activity (AID 2283021).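 As to AC50: MIG protein level measured by immunoassay in the treated endothelial cultures.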 As to conditions: primary human endothelial cells (HUVEC); actives raise or lower the signal. In short, it runs like this: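 HUVEC primary endothelial cultures dosed with chemical; MIG quantified by ELISA at 24 h. Data fitted bidirectionally against DMSO control, with parallel SRB total-protein staining for cytotoxicity.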

Assay [9] has as its target human Vitamin D Receptor (VDR), VDR (gene 7421) (UniProt P11473). Kind of assay: ATG_VDR_TRANS: Attagene TRANS-FACTORIAL HepG2 Assay for human Vitamin D Receptor (VDR) (AID 2283022; active = hit-call score of the fitted dose curve at least 0.9, where 1 is the maximum). The gist of the method:
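Multiplexed TRANS reporter in HepG2; 24 h treatment; reporter mRNA by RT-PCR plus capillary electrophoresis; upregulation scored relative to DMSO.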

The nature of assay [10]: BSK_3C_SRB: Viability Assessment in the BioMAP Diversity Plus: 3C Assay (AID 2283023).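 Also: cells read 24 h after compound dosing; fitted both ways against DMSO so a hit may be signal rise or drop.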 As to conditions: primary human endothelial cells (HUVEC). In short, it runs like this: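 Overt cytotoxicity is gauged in parallel confluent HUVEC cultures by SRB total-protein staining at the time of biomarker measurement, 24 h after dosing. Gain or loss of signal is fitted versus DMSO.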

Read-out in assay [11]: Matrix Metallopeptidase 1 (MMP1), MMP1 (gene 4312)
Kind of assay: BSK_BE3C_MMP1: BioMAP Diversity Plus: BE3C Assay for Matrix Metallopeptidase 1 (MMP1) Biomarker Activity (AID 2283024). As to conditions: primary human bronchial epithelial cells; actives raise or lower the signal. The gist of the method: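 Human primary bronchial epithelial cells (BE3C system) dosed for 24 h; MMP-1 quantified by ELISA. Bidirectional fit against DMSO; cytotoxicity tracked in parallel cultures by SRB total-protein staining.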

Assay [12] in a line: BSK_3C_Vis: BioMAP Diversity Plus: 3C Assay for Morphology Visualization (AID 2283025).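 Also: fitted both ways so gain or loss versus DMSO counts.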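 As to AC50: light microscopy image of cell morphology used as background control.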 As to conditions: primary human endothelial cells (HUVEC). The gist of the method: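 Human umbilical vein endothelial cell morphology was inspected by light microscopy 24 h after chemical dosing; scored bidirectionally relative to DMSO.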
Read-out in assay [13]: Pselectin, SELP (gene 6403)
Kind of assay: BSK_4H_Pselectin: BioMAP Diversity Plus: 4H Assay for Pselectin Biomarker Activity (AID 2283026). As to conditions: primary human endothelial cells (HUVEC); actives raise or lower the signal. In short, it runs like this: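 Primary human umbilical vein endothelial cells were treated 24 h, and cell-surface P-selectin was then quantified by ELISA. Bidirectional fit versus DMSO; cytotoxicity checked in parallel cultures by SRB total-protein staining.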

Assay [14] is described as follows: BSK_4H_SRB: Viability Assessment in the BioMAP Diversity Plus: 4H Assay (AID 2283027).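 Also: cells exposed to compound for 24 h before staining.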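 As to AC50: curves fitted both ways versus DMSO so AC50 may be loss or gain.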 As to conditions: primary human endothelial cells (HUVEC). The gist of the method: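 Human umbilical vein endothelial cells were dosed with chemical and, after 24 h, fixed with 10% TCA, stained with 0.1% sulforhodamine B, and read at 560 nm to give total protein as a cytotoxicity measure. Bidirectional fitting relative to DMSO control.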

Assay [15] in a line: BSK_BE3C_SRB: Viability Assessment in the BioMAP Diversity Plus: BE3C Assay (AID 2283028).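 As to AC50: fitted both ways so AC50 may mark signal gain or loss versus DMSO.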 As to conditions: primary human bronchial epithelial cells. The gist of the method:
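SRB total-protein staining (0.1%, after TCA fixation) of chemically dosed human bronchial epithelial primary cells at 24 h; DMSO serves as the negative control for bidirectional curve fitting.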

Read-out in assay [16]: Thrombomodulin, THBD (gene 7056)
The assay can be described thus: BSK_3C_Thrombomodulin: BioMAP Diversity Plus: 3C Assay for Thrombomodulin Biomarker Activity (AID 2283029). As to conditions: primary human endothelial cells (HUVEC); actives raise or lower the signal. In short, it runs like this: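 Human umbilical vein endothelial cells were exposed to chemicals for 24 h; cell-surface thrombomodulin quantified by ELISA, with bidirectional fitting against DMSO baseline.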

In assay [17] the target is human Retinoid X Receptor beta (RXRb), RXRB (gene 6257) (UniProt P28702). The assay can be described thus: ATG_RXRb_TRANS: Attagene TRANS-FACTORIAL HepG2 Assay for human Retinoid X Receptor beta (RXRb) (AID 2283013; active = hit-call score of the fitted dose curve at least 0.9, where 1 is the maximum). In short, it runs like this: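 HepG2 cells were transiently transfected with multiplexed GAL4-UAS reporters and a chimeric RXRb-Gal4 construct, then exposed for 24 h. Reporter mRNA was quantified by RT-PCR, FAM labeling, HpaI digestion and capillary electrophoresis; gain of signal was scored against DMSO.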
Chain of human Retinoid X Receptor beta (RXRb), RXRB (gene 6257) (P28702 whole entry, looked up, the tested form may be a part): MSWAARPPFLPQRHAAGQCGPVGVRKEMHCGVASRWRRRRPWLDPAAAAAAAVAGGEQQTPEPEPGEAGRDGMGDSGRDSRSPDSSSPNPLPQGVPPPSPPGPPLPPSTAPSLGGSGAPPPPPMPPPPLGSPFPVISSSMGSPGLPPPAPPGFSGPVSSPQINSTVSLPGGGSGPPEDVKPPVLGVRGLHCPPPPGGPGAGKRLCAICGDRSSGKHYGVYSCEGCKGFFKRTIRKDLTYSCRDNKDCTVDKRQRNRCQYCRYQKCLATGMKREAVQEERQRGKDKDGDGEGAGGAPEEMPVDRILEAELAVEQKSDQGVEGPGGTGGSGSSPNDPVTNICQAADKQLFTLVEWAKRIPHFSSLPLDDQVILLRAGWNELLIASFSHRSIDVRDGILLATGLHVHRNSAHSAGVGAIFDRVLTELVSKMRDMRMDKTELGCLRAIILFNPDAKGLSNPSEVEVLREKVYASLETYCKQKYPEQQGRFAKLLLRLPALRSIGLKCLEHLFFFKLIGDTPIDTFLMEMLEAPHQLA

Assay [18] deals with human Thyroid Receptor alpha (THRa1), THRA (gene 7067) (UniProt P10827). Kind of assay: ATG_THRa1_TRANS: Attagene TRANS-FACTORIAL HepG2 Assay for human Thyroid Receptor alpha (THRa1) (AID 2283014; active = hit-call score of the fitted dose curve at least 0.9, where 1 is the maximum). The gist of the method:
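Measured here is mRNA from a GAL4-UAS reporter in transfected HepG2 cells carrying a Gal4-fused receptor, 24 h post-dose. DMSO served as negative control and baseline.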

Inconclusive results are not listed. Active and inactive are the calls of the source. The calls were made as follows, unless noted: active = hit-call score of the fitted dose curve at least 0.9, where 1 is the maximum; inactive = score below 0.9.

Chain of E-selectin (Homo sapiens) (P16581 whole entry, looked up): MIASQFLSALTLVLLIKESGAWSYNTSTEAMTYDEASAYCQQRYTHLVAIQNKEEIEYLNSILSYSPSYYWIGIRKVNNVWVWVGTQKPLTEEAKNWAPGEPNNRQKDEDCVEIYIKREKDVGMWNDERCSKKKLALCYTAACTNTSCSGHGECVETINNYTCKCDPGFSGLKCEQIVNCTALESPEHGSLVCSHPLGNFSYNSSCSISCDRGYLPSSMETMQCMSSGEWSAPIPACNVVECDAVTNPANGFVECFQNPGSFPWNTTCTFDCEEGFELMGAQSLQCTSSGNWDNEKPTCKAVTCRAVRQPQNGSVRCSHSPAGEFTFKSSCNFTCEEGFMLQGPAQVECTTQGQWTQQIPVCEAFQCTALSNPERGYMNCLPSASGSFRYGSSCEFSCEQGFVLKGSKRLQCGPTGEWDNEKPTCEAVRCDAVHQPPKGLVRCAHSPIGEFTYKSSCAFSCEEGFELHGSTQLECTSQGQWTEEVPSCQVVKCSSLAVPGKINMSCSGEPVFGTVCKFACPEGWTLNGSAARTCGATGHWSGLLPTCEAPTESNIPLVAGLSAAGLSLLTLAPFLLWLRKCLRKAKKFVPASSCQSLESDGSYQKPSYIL
Chain of Retinoic acid receptor RXR-alpha (Homo sapiens) (P19793 whole entry, looked up, the tested form may be a part): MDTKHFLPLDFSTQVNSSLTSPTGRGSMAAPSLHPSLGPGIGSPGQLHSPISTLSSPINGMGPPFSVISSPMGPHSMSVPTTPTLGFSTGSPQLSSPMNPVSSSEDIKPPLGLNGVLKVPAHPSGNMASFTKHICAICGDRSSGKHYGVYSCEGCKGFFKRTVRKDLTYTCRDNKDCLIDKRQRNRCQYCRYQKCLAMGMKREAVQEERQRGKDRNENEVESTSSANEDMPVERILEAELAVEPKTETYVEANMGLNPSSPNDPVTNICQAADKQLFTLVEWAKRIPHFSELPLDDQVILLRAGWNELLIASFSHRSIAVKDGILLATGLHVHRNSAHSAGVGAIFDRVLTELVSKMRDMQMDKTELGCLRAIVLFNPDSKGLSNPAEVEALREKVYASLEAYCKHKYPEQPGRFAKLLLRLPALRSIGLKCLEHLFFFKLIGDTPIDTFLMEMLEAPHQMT
Chain of human Vitamin D Receptor (VDR), VDR (gene 7421) (P11473 whole entry, looked up): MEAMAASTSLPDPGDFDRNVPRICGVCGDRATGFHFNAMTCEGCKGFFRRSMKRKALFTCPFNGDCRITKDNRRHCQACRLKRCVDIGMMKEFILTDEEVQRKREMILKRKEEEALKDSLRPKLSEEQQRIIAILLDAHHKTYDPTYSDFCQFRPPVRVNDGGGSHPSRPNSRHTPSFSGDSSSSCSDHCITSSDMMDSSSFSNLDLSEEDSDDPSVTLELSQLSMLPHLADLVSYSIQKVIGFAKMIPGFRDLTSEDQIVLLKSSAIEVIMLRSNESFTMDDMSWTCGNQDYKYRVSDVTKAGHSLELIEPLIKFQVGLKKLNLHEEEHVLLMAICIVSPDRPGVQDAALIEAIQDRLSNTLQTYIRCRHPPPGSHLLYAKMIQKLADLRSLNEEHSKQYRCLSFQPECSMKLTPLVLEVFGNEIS
Chain of human Thyroid Receptor alpha (THRa1), THRA (gene 7067) (P10827 whole entry, looked up, the tested form may be a part): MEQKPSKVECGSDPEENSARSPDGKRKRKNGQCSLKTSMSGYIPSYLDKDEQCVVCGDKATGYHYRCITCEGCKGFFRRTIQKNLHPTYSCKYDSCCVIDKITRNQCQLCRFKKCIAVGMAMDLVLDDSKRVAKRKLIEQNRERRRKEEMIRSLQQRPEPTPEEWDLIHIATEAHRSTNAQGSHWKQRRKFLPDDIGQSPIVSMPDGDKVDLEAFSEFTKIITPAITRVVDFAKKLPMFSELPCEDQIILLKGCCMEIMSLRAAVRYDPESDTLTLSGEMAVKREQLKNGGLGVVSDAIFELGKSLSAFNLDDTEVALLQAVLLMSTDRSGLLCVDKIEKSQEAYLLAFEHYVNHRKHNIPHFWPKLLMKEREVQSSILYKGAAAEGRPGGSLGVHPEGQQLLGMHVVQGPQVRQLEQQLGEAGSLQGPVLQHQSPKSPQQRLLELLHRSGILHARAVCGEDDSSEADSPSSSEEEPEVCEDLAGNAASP

Regarding `CC(Cl)CN(C)C` (stereo not given), the result in [1], in assay [2], in [3], in assay [4], in [5] and in assay [7] was inactive. The outcome in assay [8], in assay [9], in [10], in assay [11], in assay [12] and in [13] was inactive. Besides, the result in assay [14], in [15] and in assay [16] was inactive. Besides, the AC50 in assay [6] is 7.97 µM (active).
For `c1nc[nH]n1`, the molecule was called inactive in assay [17], in assay [2], in assay [3], in assay [4], in [5] and in assay [6]. Also, the outcome in [7], in [8], in assay [9], in [11], in assay [12] and in assay [13] was inactive. Besides, the outcome in assay [14], in assay [15] and in [16] was inactive.
With `O=[N+]([O-])c1ccccc1`, in assay [17], the AC50 was 10.7 µM (active). For the same molecule, the result in assay [2], in [3], in [4], in [6], in assay [7] and in [8] was inactive. For the same molecule, the outcome in assay [10], in assay [11], in assay [12], in assay [13], in [14] and in assay [15] was inactive. In addition, the outcome in [16] was inactive.
`CC(C)(C)c1ccc(O)cc1`: the result in assay [1], in assay [2], in [3], in assay [4], in assay [5] and in [6] was inactive. Moreover, the outcome in assay [7], in [8], in assay [11], in assay [12], in [13] and in assay [14] was inactive. Also, the outcome in [15] and in assay [16] was inactive. The AC50 in assay [17] was 69.3 µM (active).
Consider `ClC(Cl)=C(c1ccc(Cl)cc1)c1ccccc1Cl`, for which the molecule was classed as inactive in [1], in [9], in [11] and in assay [16]. The AC50 was 27.7 µM (active) in assay [17]; 20 µM (active) in [2]; 14.2 µM (active) in [3]; 12.1 µM (active) in assay [4]; 5.93 µM (active) in assay [5]; 10.4 µM (active) in assay [6]. For the same molecule, the AC50 in [7] is 11.8 µM (active); in assay [8], 29.2 µM (active); in assay [12], 14.4 µM (active); in assay [13] it was 10.6 µM (active); in assay [14] it was 12.6 µM (active); in [15], 10.5 µM (active).
For the molecule `CCOP(=S)(OCC)SCSCC`, the outcome in assay [1], in assay [2], in [3], in [4], in [5] and in [6] was inactive. In addition, the result in [7], in [8], in assay [9], in assay [10], in [11] and in assay [12] was inactive. Further, the result in [13], in [14], in [15] and in assay [16] was inactive. Also, the half-maximal activity concentration (AC50) in assay [17] was 48.2 µM (active).
For `CCOP(=S)(Oc1ccc([N+](=O)[O-])cc1)c1ccccc1` (stereo not given), the AC50 in assay [17] was 2.35 µM (active). Also, the result in assay [2], in assay [3], in assay [4], in assay [5], in [6] and in assay [7] was inactive. In addition, the result in [8], in assay [9], in assay [10], in assay [11], in assay [12] and in assay [13] was inactive. The result in assay [14], in assay [15] and in assay [16] was inactive.
For `CCCCOCC1CO1` (stereo not given), the call in assay [9] was inactive.
Turning to `O=c1ssc(Cl)c1Cl`, the outcome in [1], in assay [18] and in [16] was inactive. In addition, the concentration at half-maximal activity (AC50) in [2] is 6.13 µM (active); in assay [3] it was 12.2 µM (active); in [4] it was 8.43 µM (active); in assay [6], 3.59 µM (active); in assay [7], 7.48 µM (active); in assay [8] it was 14.8 µM (active). For the same molecule, the AC50 in [10] is 5.07 µM (active); in assay [11], 9.81 µM (active); in assay [12], 4.24 µM (active); in assay [13], 4.74 µM (active); in assay [14], 5.42 µM (active); in assay [15], 5.34 µM (active).

Usually AC50 stands for the midpoint of the concentration-response curve, whichever way the signal moves.

Values taken from PubChem BioAssay (EPA / NIEHS).
